Measurements as given in the supplement of paper PMC12645437, “Orthogonal IMiD-Degron Pairs Induce Selective Protein Degradation in Cells” (ACS Chemical Biology, 2025).
The full ranking holds about 8,300 sequences; the median of “log2 fold change of degron read counts, EGFP-low vs EGFP+ sorted cells (limma voom), compound-induced degradation” is about -1.1, and the highest 2% start at about 3.2. The sample as a whole holds a higher share of the highest values than the screen did.

T1: CRBN, Q96SW2
T1 chain: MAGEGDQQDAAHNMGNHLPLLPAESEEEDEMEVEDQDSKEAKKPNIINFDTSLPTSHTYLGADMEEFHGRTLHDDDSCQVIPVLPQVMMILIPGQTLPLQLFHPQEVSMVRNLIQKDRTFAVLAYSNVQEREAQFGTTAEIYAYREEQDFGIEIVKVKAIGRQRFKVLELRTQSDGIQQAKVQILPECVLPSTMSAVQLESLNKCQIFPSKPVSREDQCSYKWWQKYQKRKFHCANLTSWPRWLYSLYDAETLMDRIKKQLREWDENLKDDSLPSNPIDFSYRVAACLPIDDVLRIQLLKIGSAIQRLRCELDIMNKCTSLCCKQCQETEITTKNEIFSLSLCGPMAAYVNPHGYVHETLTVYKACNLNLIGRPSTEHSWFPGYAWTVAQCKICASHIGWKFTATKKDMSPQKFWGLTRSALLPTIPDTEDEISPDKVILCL


Target: T1, CRBN, Q96SW2
Assay: log2 fold change of degron read counts, EGFP-low vs EGFP+ sorted cells (limma voom), compound-induced degradation; higher = more compound-induced degradation of the degron-EGFP fusion; degrons are variants of IKZF1/3 zinc finger 2; compound dose not given here
Conditions: Jurkat, 18 h
[1] = compound: compound 19 (5-tert-butyl-thalidomide)
[2] = compound: compound 22 (5-morpholino-thalidomide)
[3] = compound: compound 33 (diphenyl IMiD analogue)
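Note: pooled lentiviral library of zinc finger degron-EGFP fusions in mCherry-positive Jurkat cells, FACS-sorted after compound exposure, with degron abundance counted by next-generation sequencing.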

Sequence | log2 fold change of degron read counts [1] | log2 fold change of degron read counts [2] | log2 fold change of degron read counts [3] | log2 fold change of degron read counts (compound: thalidomide)
FTCPQCGAWFTQKGNLLRHIKL [46F_47T_49P_50Q_52G_53A_54W_55F_67L_, Q9UKT9] | -1.97 | -1.41 | 0.47 | -0.222
FHCPICGHTFTQKGNLLRHIKL [46F_47H_49P_50I_52G_53H_54T_55F_67L_, Q9UKT9] | -2.42 | -2.36 | -1.31 | -1.65
FQCNQCGHKFTQKGNLLRHIKL [46F_47Q_49N_50Q_52G_53H_54K_55F_67L_, Q9UKT9] | -3.13 | -3.72 | -2.89 | -2.56
FICEICGRSFTQKGNLLRHIKL [46F_47I_49E_50I_52G_53R_54S_55F_67L_, Q9UKT9] | -2.87 | -2.13 | -1.31 | -0.772
FYCEICGRYFTQKGNLLRHIKL [46F_47Y_49E_50I_52G_53R_54Y_55F_67L_, Q9UKT9] | 1.09 | 0.388 | -0.525 | -1.2
FQCNICGACFTQKGNLLRHIKL [46F_47Q_49N_50I_52G_53A_54C_55F_67L_, Q9UKT9] | -0.735 | 1.82 | 1.65 | 3.38
FRCNICGACFTQKGNLLRHIKL [46F_47R_49N_50I_52G_53A_54C_55F_67L_, Q9UKT9] | -1.25 | -0.613 | 0.532 | 0.406
FSCNICGACFTQKGNLLRHIKL [46F_47S_49N_50I_52G_53A_54C_55F_67L_, Q9UKT9] | 0.632 | 1.69 | 2.11 | 1.06
FKCNICGACFTQKGNLLRHIKL [46F_47K_49N_50I_52G_53A_54C_55F_67L_, Q9UKT9] | -1.31 | -2.26 | -2.53 | -1.43
FYCNICGACFTQKGNLLRHIKL [46F_47Y_49N_50I_52G_53A_54C_55F_67L_, Q9UKT9] | 2.86 | 3.15 | 1.94 | 0.278
FWCNICGACFTQKGNLLRHIKL [46F_47W_49N_50I_52G_53A_54C_55F_67L_, Q9UKT9] | 2.95 | 3.36 | 1.98 | 0.445
FVCDQCGAFFTQKGNLLRHIKL [46F_47V_49D_50Q_52G_53A_54F_55F_67L_, Q9UKT9] | -2.6 | -2.32 | -2.12 | -2.19
FFCSVCGHPFTQKGNLLRHIKL [46F_47F_49S_50V_52G_53H_54P_55F_67L_, Q9UKT9] | -0.493 | -1.26 | -1.56 | -1.25
FMCPVCGAHFTQKGNLLRHIKL [46F_47M_49P_50V_52G_53A_54H_55F_67L_, Q9UKT9] | -0.687 | 0.177 | 2.13 | 0.77
FDCPVCGAHFTQKGNLLRHIKL [46F_47D_49P_50V_52G_53A_54H_55F_67L_, Q9UKT9] | 2.9 | 1.04 | 0.819 | 1.19
FRCPVCGAHFTQKGNLLRHIKL [46F_47R_49P_50V_52G_53A_54H_55F_67L_, Q9UKT9] | -0.862 | -0.227 | 0.973 | 0.478
FWCPVCGAHFTQKGNLLRHIKL [46F_47W_49P_50V_52G_53A_54H_55F_67L_, Q9UKT9] | 2.57 | 3.79 | 1.99 | 0.84
FQCPVCGAHFTQKGNLLRHIKL [46F_47Q_49P_50V_52G_53A_54H_55F_67L_, Q9UKT9] | -0.252 | 1.64 | 1.32 | 3.27
FYCPVCGAHFTQKGNLLRHIKL [46F_47Y_49P_50V_52G_53A_54H_55F_67L_, Q9UKT9] | 2.89 | 3.48 | 2.31 | 0.928
FACPVCGAHFTQKGNLLRHIKL [46F_47A_49P_50V_52G_53A_54H_55F_67L_, Q9UKT9] | 2.93 | 1.05 | 0.871 | 0.221
FVCPVCGAHFTQKGNLLRHIKL [46F_47V_49P_50V_52G_53A_54H_55F_67L_, Q9UKT9] | -0.62 | 1.87 | 1.15 | 2.07
FGCPVCGAHFTQKGNLLRHIKL [46F_47G_49P_50V_52G_53A_54H_55F_67L_, Q9UKT9] | 2.85 | 0.903 | 1.38 | 0.174
LACEICGFLCTQKGNLLRHIKL [46L_47A_49E_50I_52G_53F_54L_55C_67L_, Q9UKT9] | 0.343 | -0.688 | -1.12 | -0.901
FGCDICGAFFTQKGNLLRHIKL [46F_47G_49D_50I_52G_53A_54F_55F_67L_, Q9UKT9] | 0.984 | -0.922 | 1.74 | -1.18
FECPICGHKFTQKGNLLRHIKL [46F_47E_49P_50I_52G_53H_54K_55F_67L_, Q9UKT9] | -3.48 | -2.51 | -2.67 | -1.19
FDCEICGRLFTQKGNLLRHIKL [46F_47D_49E_50I_52G_53R_54L_55F_67L_, Q9UKT9] | -2.24 | -1.71 | -0.0163 | -0.815
FWCDICGATFTQKGNLLRHIKL [46F_47W_49D_50I_52G_53A_54T_55F_67L_, Q9UKT9] | 2.74 | 3.05 | 0.604 | -1.08
FGCEICGREFTQKGNLLRHIKL [46F_47G_49E_50I_52G_53R_54E_55F_67L_, Q9UKT9] | -2.14 | -2.75 | -2.14 | -2.84
